Laboratory results taken from PubChem BioAssay AID1159580 (chemical genetic matrix, 2015).
“And” between values parts separate entries of the source, which are not always exact repeats. Equal entries are not always repeated. The whole screen tested about 5,500 compounds, of which about 2,000 (36%) were called active. About 18% were inconclusive and are not listed. Rule as the data show it: active = normalized growth mostly below about 0.91 (no sharp cut-off); inconclusive = no clear call, values can overlap the other calls; inactive = mostly above about 0.92. The list shows a part of the results.

Test: chemical genetic growth profiling, strain panel (AID 1159580);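 also: tested at 20 µM; growth read once vehicle control cultures reached saturation at 30 °C; 1 = growth at the plate median or of vehicle wells; lower values mean less growth of the strain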
Conditions: S. cerevisiae deletion strains, growth OD

Measured: normalized growth

C[C@H]1[C@H](C)CC[C@]2(C(=O)O)CC[C@]3(C)C(=CCC4[C@@]5(C)C[C@@H](O)[C@H](O)[C@@](C)(CO)C5[C@H](O)C[C@]43C)[C@H]12 (some centres not stated)
inactive: locus YAL021C, strain ccr4, stronger effect = lower value 1.01 | locus YAL026C, strain drs2, stronger effect = lower value 0.963 | locus YAL030W, strain snc1, stronger effect = lower value 0.973 | locus YBL061C, strain skt5, stronger effect = lower value 0.952 | locus YBR009C, strain hhf1, stronger effect = lower value 0.936 | locus YBR021W, strain FUR4, stronger effect = lower value 0.957 | locus YBR023C, strain chs3, stronger effect = lower value 0.942 | locus YBR171W, strain sec66, stronger effect = lower value 0.951 | locus YBR229C, strain ROT2, stronger effect = lower value 0.987 | locus YBR231C, strain swc5, stronger effect = lower value 0.953 | locus YBR279W, strain paf1, stronger effect = lower value 0.948 | locus YCL011C, strain gbp2, stronger effect = lower value 0.968 | locus YCL016C, strain dcc1, stronger effect = lower value 0.956 | locus YCL029C, strain bik1, stronger effect = lower value 0.981 | locus YCL061C, strain MRC1, stronger effect = lower value 0.971 | locus YCL069W, strain vba3, stronger effect = lower value 0.973 | locus YCR088W, strain abp1, stronger effect = lower value 0.961 | locus YDL005C, strain med2, stronger effect = lower value 0.948 | locus YDL035C, strain GPR1, stronger effect = lower value 0.972 | locus YDL040C, strain nat1, stronger effect = lower value 0.965 | locus YDL074C, strain BRE1, stronger effect = lower value 0.895 | locus YDL101C, strain DUN1, stronger effect = lower value 0.973 | locus YDL185W, strain tfp1, stronger effect = lower value 1.01 | locus YDR001C, strain nth1, stronger effect = lower value 0.969 | locus YDR069C, strain doa4, stronger effect = lower value 0.936 | locus YDR101C, strain arx1, stronger effect = lower value 0.967 | locus YDR150W, strain NUM1, stronger effect = lower value 0.996 | locus YDR162C, strain NBP2, stronger effect = lower value 0.954 | locus YDR297W, strain sur2, stronger effect = lower value 0.96 | locus YDR318W, strain mcm21, stronger effect = lower value 0.982 | locus YDR334W, strain swr1, stronger effect = lower value 0.978 | locus YDR335W, strain msn5, stronger effect = lower value 0.967 | locus YDR392W, strain spt3, stronger effect = lower value 0.916 | locus YDR502C, strain sam2, stronger effect = lower value 0.937 | locus YEL003W, strain gim4, stronger effect = lower value 0.954 | locus YEL037C, strain rad23, stronger effect = lower value 0.969 | locus YEL061C, strain CIN8 (second series), stronger effect = lower value 0.955 | locus YEL061C, strain CIN8, stronger effect = lower value 0.961 | locus YER015W, strain faa2, stronger effect = lower value 0.959 | locus YER016W, strain bim1, stronger effect = lower value 0.971 | locus YER110C, stronger effect = lower value 0.978 | locus YER111C, strain swi4, stronger effect = lower value 0.955 | locus YER155C, strain BEM2, stronger effect = lower value 0.985 | locus YER167W, strain BCK2, stronger effect = lower value 0.977 | locus YFR010W, strain ubp6, stronger effect = lower value 0.938 | locus YGL078C, strain dbp3, stronger effect = lower value 0.939 | locus YGL167C, strain pmr1, stronger effect = lower value 0.962 | locus YGL173C, strain kem1, stronger effect = lower value 0.949 | locus YGL227W, strain vid30, stronger effect = lower value 0.975 | locus YGL248W, strain PDE1, stronger effect = lower value 0.994 | locus YGL253W, strain hxk2, stronger effect = lower value 0.971 | locus YGR135W, strain pre9, stronger effect = lower value 0.943 | locus YGR252W, strain gcn5, stronger effect = lower value 0.849 | locus YHR013C, strain ard1, stronger effect = lower value 1.03 | locus YHR027C, strain rpn1, stronger effect = lower value 0.974 | locus YHR030C, strain SLT2, stronger effect = lower value 1 and 0.976 | locus YHR079C, strain IRE1 (second series), stronger effect = lower value 0.968 | locus YHR079C, strain IRE1, stronger effect = lower value 0.979 | locus YHR094C, strain hxt1, stronger effect = lower value 0.977 | locus YHR129C, strain ARP1, stronger effect = lower value 0.998 | locus YHR142W, strain chs7, stronger effect = lower value 0.949 | locus YHR200W, strain rpn10, stronger effect = lower value 0.944 | locus YIL066C, strain RNR3, stronger effect = lower value 0.985 | locus YIL073C, strain SPO22, stronger effect = lower value 1.02 | locus YIL125W, strain kgd1, stronger effect = lower value 0.947 | locus YIR030C, strain dcg1, stronger effect = lower value 0.971 | locus YJL092W, strain hpr5, stronger effect = lower value 0.963 | locus YJL095W, strain BCK1 (second series), stronger effect = lower value 0.972 | locus YJL115W, strain asf1, stronger effect = lower value 0.967 | locus YJL129C, strain trk1, stronger effect = lower value 0.937 | locus YJL134W, strain LCB3, stronger effect = lower value 0.991 | locus YJL154C, strain vps35, stronger effect = lower value 0.968 | locus YJL164C, strain tpk1, stronger effect = lower value 0.944 | locus YJL166W, strain qcr8, stronger effect = lower value 0.948 | locus YJL168C, strain set2, stronger effect = lower value 0.982 | locus YJL187C, strain SWE1 (second series), stronger effect = lower value 0.959 | locus YJR043C, strain POL32, stronger effect = lower value 0.985
0.944 (inactive) and 0.792 (active): locus YJL095W, strain BCK1, stronger effect = lower value
active: locus YAL013W, strain DEP1, stronger effect = lower value 0.769 | locus YDL192W, strain arf1, stronger effect = lower value 0.91 | locus YDR137W, strain rgp1, stronger effect = lower value 0.794 | locus YDR159W, strain sac3, stronger effect = lower value 0.854 | locus YDR195W, strain ref2 0.84 | locus YDR388W, stronger effect = lower value 0.911 | locus YER155C, strain BEM2 (second series), stronger effect = lower value 0.863 | locus YGL086W, strain mad1, stronger effect = lower value 1.18 [resistant] | locus YGL240W, strain doc1, stronger effect = lower value 0.886
